Screening data as filed in PubChem BioAssay.
hcDAF12 agonist – activators of H. contortus DAF-12 nuclear receptor. HEK293 hcDAF-12 lit1-tk-luc reporter, luminescence; 0% DMSO, 100% Δ7-dafachronic acid. activation, % at 6.8 µM. 370,000 tested, 1.4% active. AID 652067;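 active = activation above the mean of all tested compounds plus 3 SD, cut at about 5.5% in these data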;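 also: 100% = response to 3 µM Δ7-dafachronic acid high control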
hgDAF-12 ag – hgDAF-12 agonism, primary luciferase screen; HEK293 GAL4-hgDAF12 UAS-luciferase reporter, agonist luminescence; normalized to butyrate control; activation, % at 6.8 µM; 370,000 tested, 1.8% active; AID 687014;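 active = activation above a cutoff set at the mean of all screened compounds plus 3 SD, cut at about 10% in these data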;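 also: 0% = DMSO wells and 100% = sodium butyrate wells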
ssDAF12 agonist – S. stercoralis DAF-12 activation, primary screen; activation, % at 6.8 µM; AID 652126; HEK293 ssDAF-12/GRIP1 lit1-tk-luc reporter, luminescence; % of 3 µM dafachronic acid response; 370,000 tested, 1% active;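 active = activation above the mean over all tested compounds plus 3 SD, cut at about 0.9% in these data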;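 also: 0% = DMSO-only wells and 100% = 3 µM delta7-dafachronic acid wells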
SMARCA2 act – activators of SMARCA2 function; MG213 cells, MMTV-luciferase reporter, dexamethasone, overnight; 370,000 tested, 1% active; activation, % at 9.1 µM; in the data active = activation above about 7.8%;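 also: 0% = vehicle wells and 100% = reference activator wells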
DAX1 inh-1 – inhibitors of human orphan nuclear receptor DAX1 (NR0B1); AID 504766; inhibition, % at 6.75 µM; P51843; HEK293 Gal4-DAX1 luciferase reporter, luminescence; 340,000 tested, 0.99% active;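 active = inhibition above the mean over all tested compounds plus 3 SD, cut at about 4.2% in these data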;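 also: 0% = DAX1-transfected cells with DMSO and 100% = empty-vector control cells with DMSO; inhibition shows as a rise in luminescence from relieved DAX1 repression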
Target sequence (P51843 207-470 limits assumed): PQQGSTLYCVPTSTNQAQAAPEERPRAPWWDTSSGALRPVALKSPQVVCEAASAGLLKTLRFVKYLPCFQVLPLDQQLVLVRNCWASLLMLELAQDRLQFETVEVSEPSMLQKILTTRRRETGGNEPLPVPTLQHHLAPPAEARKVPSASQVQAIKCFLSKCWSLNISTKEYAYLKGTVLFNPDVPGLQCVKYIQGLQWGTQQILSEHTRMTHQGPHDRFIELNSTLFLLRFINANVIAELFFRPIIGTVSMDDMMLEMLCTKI
DAX1 inh-2 – inhibitors of DAX1 repression of SF-1 activated StAR promoter; HEK293T StAR-luciferase reporter, SF-1/DAX-1 repression relief; inhibition, % at 6.8 µM; 370,000 tested, 1.1% active; AID 652010;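 active = inhibition above the mean over all tested compounds plus 3 SD, cut at about 3.6% in these data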;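 also: 0% = DAX-1 cells with DMSO and 100% = cells lacking DAX-1 with DMSO; higher inhibition means more luminescence from relief of DAX-1 repression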
* hit, by the source's call; / = no result given. Hits are enriched below; roughly 4.8% of the tested compounds scored in any of these assays.

SMILES	hcDAF12 agonist	hgDAF-12 ag	ssDAF12 agonist	SMARCA2 act	DAX1 inh-1	DAX1 inh-2
COC(=O)Cc1c(OC)ccn(CCc2c[nH]c3ccccc23)c1=O	5	10	0	6	1	4.0*
Cc1nc(/C(N)=N/OC(=O)c2c(-c3ccccc3Cl)noc2C)cs1	0	-3	-2	-1	5.9*	0
CN1CCCN(C(=O)CSc2ccccc2)CC1	-1	0	-1	-2	0	0
Cc1ccc(NS(=O)(=O)c2c(C(=O)N3CCOCC3)c(C)n(C)c2C)cc1	1	3	-1	-3	0	0
O=C(Cc1ccccc1)NNc1ccc2ccccc2c1	5.9*	1	0	0	3	2
O=C(CNC(=O)c1ccc(F)cc1)c1ccc(Cl)cc1	3	11*	0	6	1	1
CCOC(=O)Cc1cn2c(=O)cc(CSCC(=O)Nc3ccc(C)c(C)c3)nc2s1	-2	-2	-1	-2	0	-1
Cc1ccn2c(NC(=O)c3ccccc3)c(-c3cccs3)nc2c1	4	0	-1	-4	-1	-1
Cc1cc(NC(=O)c2ccoc2C)ccc1Br	3	9	0	4	2	3.7*
COc1ccc(C)cc1NC(=O)COC(=O)C1CCN(C(=O)c2ccc(Cl)cc2)CC1	-2	0	-2	-2	1	0
Cc1ccc2nc(-c3ccccc3)c(Cc3ccsc3)n2c1	1	10	2.1*	4	/	3
Cc1cc(-c2nnc(CCC(=O)N(C)CCc3ccccc3)o2)no1	-2	0	-1	-3	2	1
COc1cc(-c2nc(-c3ccc(Br)o3)no2)cc(OC)c1OC	-2	1	-2	-5	0	1
Cc1csc(SCc2nnc(-c3ccc(Cl)cc3)o2)n1	2	9	0	6	3	2
CCc1cc(=S)n2c([nH]c3ccccc32)c1C#N	/	/	/	/	-1	/
O=C(O)c1[nH]c2ccccc2c1C(c1c(F)cccc1Cl)c1c(C(=O)O)[nH]c2ccccc12	-1	5	-1	0	1	0
CC(C)C1C(=O)N(Cc2cn(CC3CCCCC3)nn2)CCS(=O)(=O)N1Cc1ccc(-c2ccc(Cl)nc2)cc1 (centres undefined)	0	-2	-1	-5	1	4.4*
O=C(Nc1cccc(F)c1)c1ccc2c(c1)OCCO2	6.3*	13*	1	6	0	2
O=[N+]([O-])c1ccccc1/C=C/C=N/n1c(-c2ccco2)n[nH]c1=S	1	-1	-1	-1	0	0
COCCNC(=O)c1cc2c(c(-c3cccc(C#CC(C)(C)O)c3)n1)[C@@H](CCO)N(S(=O)C(C)(C)C)C2 (some centres undefined)	1	1	-1	-4	/	3
CCOCCCNC(=O)Cn1cc2c(n1)CCCC2	0	-3	-1	-1	5.4*	1
Cc1ccccc1CN(C)C[C@H]1OCc2cnnn2CCCC(=O)N([C@@H](C)CO)C[C@@H]1C	-1	2	-2	-1	-1	1
CCc1nc2ccc(C(=O)NCc3ccc(OC)cc3)cn2c1N(CCC(C)C)CCN(C)C	2	1	1.2*	-4	/	1
Cc1cc(C(=O)CSc2nnnn2C)c(C)n1C1CC1	2	12*	-1	2	2	1
N/C(=N/OC(=O)c1ccccc1Cl)c1nonc1N	0	12*	-1	8	3	1
Cc1c(S(=O)(=O)N2CCCCC2)c(=O)n(C)c(=O)n1C	2	1	-1	0	4.3*	0
Cc1nnc(NC(=O)c2csc3c2CCCC3)s1	-1	8	-1	0	/	0
COc1ccc2nc(NC(=O)CSc3nnc(C)n3N)sc2c1	4	10	0	0	1	3.8*
Nc1c2c(nc3ccccc13)CCCC2=O	6.5*	3	1	0	2	1
CCN1CCN(C(=O)c2cc3c(=O)n(C)c4ccccc4c3n2C)CC1	2	-1	-1	1	5.8*	2
